The nature of assay [1]: resazurin metabolic signal in HepG2 cells – cell-based, resazurin fluorescence, 24 h, PK04 Diversity Set, profiling panel (AID 1172). Note: test concentration not given here. The note with it: HepG2 viability, higher = more signal. In general terms: Resazurin is reduced to fluorescent resorufin, in cell work by metabolically active cells.
Assay [2] in a line: budding yeast growth changes without added modifier – OD600, strain BY4716, 24 h, basal condition, primary screen (AID 1173). As to conditions: S. cerevisiae BY4716 growth, OD600, 24 h; higher = more signal, called active from +8 up or from −8 down.
A short description of assay [3]: viability profiling in MM1S myeloma cells – cell-based, resazurin fluorescence, basal, 24 h, PK04 Diversity Set, profiling panel (AID 1174).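 Note: MM1S multiple myeloma cell line; test concentration not given here.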 As to conditions: higher = more signal, called active from +8 up or from −8 down.
Assay [4] addresses Dihydroorotate dehydrogenase (quinone), mitochondrial (Plasmodium falciparum (isolate 3D7)) (UniProt Q08210). Description: inhibition of P. falciparum DHODH – biochemical, C-terminal His tag, absorbance 600 nm, primary screen (AID 1175).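 Note: recombinant parasite enzyme with a five histidine tag at its C terminus; test concentration not given here.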 The note with it: PfDHODH enzyme, DCIP absorbance 600 nm; higher = more signal, called active from +8 up or from −8 down.
The nature of assay [5]: inhibition of PAO1 biofilm formation – strain PAO1, LB-PBS medium, absorbance 600 nm, primary screen (AID 1176). Note: test concentration not given here. The note with it: P. aeruginosa PAO1 growth/biofilm, A600, 12 h; higher = more signal.
The nature of assay [6]: growth modulation of vineyard yeast isolate – strain RM11-1a, OD600, basal, 24 h, primary screen (AID 1177).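 Note: cultures grown under basal conditions with no added stressor; test concentration not given here.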 The note with it: S. cerevisiae RM11-1a growth, OD600, 24 h; higher = more signal, called active from +8 up or from −8 down.
Assay [7] can be described thus: growth of efflux-deficient E. coli DRC39 – strain DRC39, OD650, 24 h, E. coli filamentation inducers, primary screen (AID 1178).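 Note: growth measured as culture turbidity by optical density at 650 nm; test concentration not given here.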 The note with it: E. coli DRC39 acrAB, higher = more signal, called active from +8 up or from −8 down.
Assay [8] in a line: growth of efflux-deficient E. coli DRC39 – strain DRC39, OD650, 48 h, E. coli filamentation inducers, primary screen (AID 1179).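 Note: screen aims at cell division blockers that make cells filament.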 As to conditions: E. coli DRC39 delta-acrAB growth, higher = more signal, called active from +8 up or from −8 down.
Assay [9] is described as follows: viability profiling in RPMI8226 myeloma cells – cell-based, resazurin fluorescence, basal, 24 h, PK04 Diversity Set, profiling panel (AID 1180).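 Note: RPMI8826 multiple myeloma cell line at 5000 cells per well; test concentration not given here.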 As to conditions: higher = more signal.
For assay [10], the target named is E3 ubiquitin-protein ligase XIAP (Homo sapiens) (UniProt P98170). Description: small molecules binding XIAP protein – biophysical, small-molecule microarray, fluorescence 635 nm, primary screen (AID 1181).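 Note: score merges 667 nm emission and signal to noise over triplicate slides.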 The note with it: higher = more signal.
Sequence of E3 ubiquitin-protein ligase XIAP (Homo sapiens) (P98170 whole entry, looked up): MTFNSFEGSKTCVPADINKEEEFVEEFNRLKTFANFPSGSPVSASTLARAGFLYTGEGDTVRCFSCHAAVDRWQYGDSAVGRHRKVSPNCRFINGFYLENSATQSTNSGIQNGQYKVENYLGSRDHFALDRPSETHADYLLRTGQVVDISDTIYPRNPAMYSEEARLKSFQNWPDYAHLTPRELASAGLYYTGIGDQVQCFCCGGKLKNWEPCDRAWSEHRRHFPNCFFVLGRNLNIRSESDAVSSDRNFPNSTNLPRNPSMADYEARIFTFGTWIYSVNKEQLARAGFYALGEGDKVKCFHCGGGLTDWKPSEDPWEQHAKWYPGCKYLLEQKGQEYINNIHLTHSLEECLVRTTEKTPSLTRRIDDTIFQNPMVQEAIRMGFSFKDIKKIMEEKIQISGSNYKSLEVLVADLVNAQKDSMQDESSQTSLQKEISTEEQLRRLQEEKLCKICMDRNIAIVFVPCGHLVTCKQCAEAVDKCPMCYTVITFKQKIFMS

The source of these data is PubChem BioAssay.

Structures are written as SMILES. Active and inactive are the calls of the source. Unless noted, the rule behind the calls is not given here.

Sequence of Dihydroorotate dehydrogenase (quinone), mitochondrial (Plasmodium falciparum (isolate 3D7)) (Q08210 whole entry, looked up): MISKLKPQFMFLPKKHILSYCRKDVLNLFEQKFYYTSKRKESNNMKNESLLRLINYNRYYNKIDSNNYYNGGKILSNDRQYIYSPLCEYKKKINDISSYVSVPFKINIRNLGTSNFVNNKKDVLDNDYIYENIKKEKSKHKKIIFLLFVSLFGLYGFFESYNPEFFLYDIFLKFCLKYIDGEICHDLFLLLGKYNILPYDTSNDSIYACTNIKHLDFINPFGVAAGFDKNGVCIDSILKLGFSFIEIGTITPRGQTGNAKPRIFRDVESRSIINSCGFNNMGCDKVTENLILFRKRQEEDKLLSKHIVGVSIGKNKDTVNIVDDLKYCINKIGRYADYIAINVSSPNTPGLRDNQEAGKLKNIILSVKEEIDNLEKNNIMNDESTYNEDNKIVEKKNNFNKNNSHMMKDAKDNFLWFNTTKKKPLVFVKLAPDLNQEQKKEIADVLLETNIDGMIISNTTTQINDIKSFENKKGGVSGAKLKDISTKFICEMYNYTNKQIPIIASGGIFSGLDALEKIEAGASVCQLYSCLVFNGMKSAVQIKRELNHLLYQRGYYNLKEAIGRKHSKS

For `O=C1C=C[C@@H](O)[C@@H]2[C@@H]3C(=O)N(Cc4ccccc4)C(=O)[C@@H]3CC[C@@H]12`, the z-score in assay [1] was -0.178; in [2], -0.459 (inactive); in assay [3], 0.183 (inactive); in assay [5] it was 0.647 (inactive); in assay [6], -0.83 (inactive); in [7], 0.479 (inactive). Also, the z-score is 0.116 (inactive) in assay [8] and -0.242 in assay [9]. The composite z-score in [4] was -0.136 (inactive); in assay [10], -0.0566.

For `COC(=O)C1=C(C)N(Cc2ccccc2)C2=C3C(=O)OCC[C@@H]3[C@@](O)(C(=O)OC)C(=O)N2[C@@H]1c1ccccc1`, the z-score in assay [1] was 1.11; in assay [2], -0.319 (inactive); in assay [3], -1.3 (inactive); in assay [5], -0.458 (inactive); in [6], 0.681 (inactive); in [7], 0.933 (inactive). The z-score in assay [8] is 0.575 (inactive); in assay [9] it was -0.0018. The composite z-score is 0.524 (inactive) in assay [4] and -0.0931 in assay [10].

For the compound `CC(C)[C@@H](OCc1ccccc1)[C@H](C)C=NO[C@@H](C)c1cn([C@H](CO)Cc2ccccc2)nn1`, the z-score in [1] was -1.07; in [2], -2.35 (inactive); in assay [3] it was -0.883 (inactive); in [5] it was 0.241 (inactive); in [6], -0.0022 (inactive); in assay [7], 0.805 (inactive). Moreover, the values for the z-score in [8] and in [9] were 0.633 (inactive) and -1.63, respectively. For the same compound, the values for the composite z-score in assay [4] and in [10] were -0.984 (inactive) and 0.0374, respectively.

Regarding `O=C1C[C@@H](O)[C@@H](O)[C@@H]2[C@@H]3C(=O)N(C4CCCCC4)C(=O)[C@@H]3CC[C@@H]12`, the z-score in assay [1] is -0.432; in assay [2], 0.133 (inactive); in [3], -0.262 (inactive); in [5], -1.13 (inactive); in assay [6], 0.356 (inactive); in assay [7] it was -0.574 (inactive). The z-score in assay [8] was -0.354 (inactive); in [9] it was -0.27. Further, the composite z-score in assay [4] was -0.506 (inactive); in assay [10], 0.333.

For the compound `CCOC(=O)CCN1C(=O)[C@H]2[C@H]3[C@H](O)[C@H](O)CC(=NNC(=O)OCC)[C@H]3CC[C@H]2C1=O`, the z-score in assay [1] was -0.207; in assay [2] it was -1.01 (inactive); in assay [3] it was 0.137 (inactive); in assay [5], 0.614 (inactive); in assay [6], 0.235 (inactive); in assay [7] it was -0.216 (inactive). The z-score in assay [8] was -0.318 (inactive); in assay [9] it was -0.0651. Besides, the values for the composite z-score in assay [4] and in [10] were 0.519 (inactive) and 0.106, respectively.

`O=C1C2=CC[C@H]3C(=O)N(C4CCCCC4)C(=O)[C@H]3[C@H]2[C@H](O)[C@@H]2O[C@H]12`: the z-score in [1] is -3.76; in assay [2], -5.74 (inactive); in [3], -7.88 (inactive); in [5] it was -0.2 (inactive); in assay [6], -1.83 (inactive); in assay [7] it was 0.0488 (inactive). Also, the z-score was -1.02 (inactive) in assay [8] and -4.05 in assay [9]. In addition, the results for the composite z-score in [4] and in assay [10] were -3.96 (inactive) and 0.0694, respectively.

For `CCc1cc2c(nc1CC)CCN(CCC(C)=NOCC[C@@H]1C=C[C@H](OC(C)=O)[C@@H](COC(C)=O)O1)C2`, the z-score is 0.0383 in [1]; 0.859 (inactive) in assay [2]; -0.123 (inactive) in [3]; 0.122 (inactive) in [5]; 1.23 (inactive) in [6]; -0.157 (inactive) in assay [7]. Also, the z-score was -1.33 (inactive) in assay [8] and 0.154 in assay [9]. The composite z-score is 0.903 (inactive) in [4] and -0.212 in [10].

With `CON=C(C)CCC(=O)OC[C@H]1O[C@H](C#Cc2ccccc2)C=C[C@@H]1Oc1ccc(C)cc1`, the z-score in assay [1] was -0.118; in [2], -0.944 (inactive); in assay [3], -0.642 (inactive); in assay [5], 0.298 (inactive); in assay [6], 0.888 (inactive); in [7], 0.556 (inactive). Further, the z-score in assay [8] is -1.88 (inactive); in assay [9], -0.549. Further, the results for the composite z-score in [4] and in assay [10] were 0.444 (inactive) and 0.289, respectively.

`CCN1C(=O)[C@H]2[C@H]3[C@H](O)[C@H](O)CC(=NOCC=C(C)CCC=C(C)C)[C@@H]3CC[C@H]2C1=O`: the z-score in assay [1] was -0.623; in assay [2], -6.59 (inactive); in assay [3], -0.719 (inactive); in assay [5], -0.446 (inactive); in [6], -0.29 (inactive); in assay [7], 0.42 (inactive). Also, the z-score in [8] was -0.731 (inactive); in assay [9] it was -0.517. Moreover, the composite z-score in [4] was -1.16 (inactive); in assay [10], 0.155.

As for `OC[C@H]1O[C@H](C#Cc2ccccc2)C=C[C@@H]1O`, the z-score in [1] was -0.0313; in [2], -2.6 (inactive); in assay [3], -0.323 (inactive); in assay [5], 0.298 (inactive); in assay [6] it was -0.353 (inactive); in [7] it was 0.953 (inactive). Moreover, the z-score was 0.626 (inactive) in assay [8] and 0.226 in assay [9]. Also, the composite z-score in assay [4] is -0.249 (inactive); in assay [10], -0.184.

Take `CCOC(=O)[C@H](Cc1ccccc1)NC(=O)CCC1CC(OC(=O)NCc2cccc3ccccc23)CC2(CCCC(COC(=O)NCC3CCCCC3)O2)O1` (stereo not given in full): the z-score was 1.21 in [1]; -0.424 (inactive) in assay [2]; 1.43 (inactive) in [3]; 0.143 (inactive) in assay [5]; -0.104 (inactive) in assay [6]; -0.475 (inactive) in assay [7]. Moreover, the z-score in assay [8] is 0.481 (inactive); in [9], 0.0833. Further, the composite z-score in assay [4] is -0.105 (inactive); in assay [10] it was 0.0424.

On to `C[C@@H]1CC[C@H]2C(=O)N3[C@@H](CC[C@@H](C)[C@@H]3c3ccc(Br)cc3)C(=O)N2[C@H]1c1ccc(Br)cc1`, for which the z-score in [1] was -0.346; in assay [2], 0.0314 (inactive); in assay [3], 0.208 (inactive); in assay [5], -0.27 (inactive); in assay [6], 0.973 (inactive); in [7] it was -0.124 (inactive). Also, the values for the z-score in [8] and in assay [9] were -1.38 (inactive) and 0.102, respectively. Further, the results for the composite z-score in assay [4] and in [10] were 0.553 (inactive) and -0.0056, respectively.

Consider `CCN1C(=O)[C@H]2[C@H]3[C@H](O)[C@H](O)CC(=NNC(=O)OCc4ccccc4)[C@@H]3CC[C@H]2C1=O`, for which the z-score in assay [1] was -0.501; in assay [2] it was 0.226 (inactive); in [3], -0.453 (inactive); in [5] it was -0.814 (inactive); in assay [6], -0.338 (inactive); in assay [7], 0.313 (inactive). The z-score in assay [8] was 0.0507 (inactive); in assay [9] it was -0.747. The composite z-score was -0.283 (inactive) in assay [4] and -0.0476 in [10].
